Measurements: PubChem BioAssay (Tox21)
A number with no mark means an inactive call. Entries that show only a call come without a potency. Activity calls are given as the source filed them. The call rests on the fitted dose curve; in most records, active means well fitted curve in the direction sought with a large enough effect in the repeat runs; inconclusive means weak or mixed curves; inactive means flat fitted curve, though single readings scatter.

Assay: qHTS assay to test for compound auto fluorescence at 460 nm (blue) in HepG2 cell free culture (AID 720685)
Conditions: Cell-free culture medium, blue autofluorescence 405/460 nm; series mostly up to 91.3 µM
Outline: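 Cell-free plates of MEM plus 10% FBS received 23 nL compound or DMSO vehicle; blue-channel (405/460 nm) intensity scored against triamterene as reference fluorophore.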

SMILES | Potency | fluorescence, % of fluorescent control
C=C(c1ccc(C(=O)O)cc1)c1cc2c(cc1C)C(C)(C)CCC2(C)C | inactive | –
CN1[C@@H]2CC[C@@H]1CC(OC(=O)C(CO)c1ccccc1)C2 (some centres not stated) | inactive | –
CN(C)c1ccc(N=Nc2ccccc2C(=O)O)cc1 | inactive | –
O=C1c2c(O)ccc(O)c2C(=O)c2c(NCCNCCO)ccc(NCCNCCO)c21 | – | -0.123% [at 18.6 µM]
CCCCCCCC/C=C\CCCCCCCC(=O)N(C)CC(=O)O | inactive | –
Clc1ccc(C(Cn2ccnc2)OCc2ccsc2Cl)c(Cl)c1 (configuration not stated) | inactive | –
CCCCOc1ccc(C(=O)CCN2CCCCC2)cc1 | – | 0.0259% [at 18.6 µM]
COc1ccc2sc(C(=O)Nc3nnn[nH]3)c(OC(C)C)c2c1 | inactive | –
Cc1c(-c2ccc(O)cc2)n(Cc2ccc(OCCN3CCCCCC3)cc2)c2ccc(O)cc12 | inactive | –
CN(C)c1ccc(N=NS(=O)(=O)O)cc1 | inactive | –
c1cc(OCC2CO2)cc(OCC2CO2)c1 (configuration not stated) | inactive | –
Cc1cc2c(C(C)C)c(O)c(O)c(C=O)c2c(O)c1-c1c(C)cc2c(C(C)C)c(O)c(O)c(C=O)c2c1O | inactive | –
C=C[C@](C)(O)CC[C@@H]1[C@@]2(C)CCCC(C)(C)[C@@H]2CC[C@@]1(C)O | inactive | –
CC(=O)OC(OC(C)=O)c1ccc([N+](=O)[O-])o1 | inactive | –
COC(=O)C1=C(C)NC(C)=C(C(=O)OCCCN2CCC(c3ccccc3)(c3ccccc3)CC2)C1c1cccc([N+](=O)[O-])c1 (configuration not stated) | inactive | –
CC=O | inactive | –
CCN(CC)CCOc1ccc(C(O)(Cc2ccc(Cl)cc2)c2ccc(C)cc2)cc1 (configuration not stated) | inactive | –
